A selection: hits, their analogues and other compounds. The true share with any hit is near 1.7%.
hERG WT inh = inhibitors of human wildtype KCNH2 potassium channel | Q12809 | U2OS, BacMam KCNH2, thallium flux FluxOr; active compounds read low | activity change, % at 1.84 µM | 0.37% of 340,000 active;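 active means maximum activity change below -70%; inconclusive means maximum activity change between -70% and -50%; inactive means maximum activity change above -50%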
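U2OS cells transduced with wild-type KCNH2 virus are loaded with FluxOr dye for 45 min, and thallium flux is measured in kinetic reads before and after stimulation buffer. Rate constants are normalized to DMSO controls.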
TRHR enhancer-1 = allosteric enhancers of human TRH receptor; P34981; TRHR cells, fluo-8 calcium fluorescence, EC20 TRH enhancement; enhancement, % at 2 µM; 0.66% of 360,000 active; in the data active means enhancement above about 30%
Target sequence (P34981 whole entry, looked up): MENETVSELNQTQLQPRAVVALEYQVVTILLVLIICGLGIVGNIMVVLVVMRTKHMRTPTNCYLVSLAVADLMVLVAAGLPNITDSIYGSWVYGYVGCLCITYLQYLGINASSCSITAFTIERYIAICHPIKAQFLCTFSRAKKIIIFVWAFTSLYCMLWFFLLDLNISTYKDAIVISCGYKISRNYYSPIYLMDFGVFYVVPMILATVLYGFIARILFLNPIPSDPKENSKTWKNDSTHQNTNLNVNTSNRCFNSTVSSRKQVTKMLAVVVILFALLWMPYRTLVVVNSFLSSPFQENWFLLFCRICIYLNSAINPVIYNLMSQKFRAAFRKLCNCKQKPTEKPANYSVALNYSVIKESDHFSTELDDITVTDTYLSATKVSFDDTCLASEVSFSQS
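Enhancer read-out: after compound pinning and an initial kinetic agonist-mode read, an EC20 of TRH (10 nM final) was injected and fluo-8 calcium signal (Ex 480/Em 530) followed at 1 s/cycle for 100 cycles in TRHR-expressing cells.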
KCNH2 3.1 inh = KCNH2 3.1 (human) potassium channel inhibition. U2OS KCNH2 3.1, thallium flux FluxOr; active compounds read low. activity change, % (tested at about 1.8 µM). 0.95% of 340,000 active;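 active means maximum activity change below -70%; inconclusive means maximum activity change from -70% to -50%; inactive means maximum activity change above -50%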;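 further: thallium influx rate constant from kinetic fluorescence after stimulation buffer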
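Measured as rate of thallium-driven FluxOr signal in transduced U2OS cells carrying the 3.1 channel, read kinetically for 2 min upon stimulation; values are rate constants scaled to DMSO control wells.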
TRHR agonist-1 = activates the human TRH receptor | P34981 | TRHR cells, calcium flux fluo-8, FDSS agonist mode | activation, % at 2 µM | 0.18% of 360,000 active | AID 493084; in the data active means activation above about 30%
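Steps: seed TRHR cells overnight; add fluo-8 no-wash Ca dye, RT 30 min–1.5 h; record 10 s baseline; pin-transfer compounds; monitor fluorescence 1 cycle/s for the agonist window. Calcium increases flag candidate agonists.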
TRPML1 blocker = inhibitors of human TRPML1 channel; 0.02% of 390,000 active; Q9GZU1; activity change, negative = inhibition, % (test concentration not listed); TRPML1-inducible cells, Ca2+ dye fluorescence, FDSS; active compounds read low; inhibition of EC80 agonist-evoked calcium signal; in the data active means activity change below about -50%; inconclusive means between about -30% and that limit;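 further: stimulus is agonist 54-4 at its EC80 concentration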
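Tet-induced TRPML1-DL cells loaded with Ca8 no-wash calcium dye were read kinetically on FDSS. Compound addition was followed by EC80 agonist 54-4 (4 uM final); inhibition was read over 110 s.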
TRPML1 agonist = human mucolipin-1 channel agonism; 0.12% of 410,000 active; TRPML1-expressing cells, Ca2+ dye fluorescence, FDSS; activation, % (no concentration beside the values); in the data active means activation above about 50%; inconclusive means mostly about 30% to 49%
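Kinetic FDSS Ca2+ read in Tet-induced TRPML1-DL cells (ABD Ca8 dye plus quencher, 45-90 min RT loading): baseline, then compound, then 110 s agonist window; EC80 agonist 54-4 at 4uM final added afterwards for a 110 s antagonist window.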
TRHR enhancer-2 = confirmation of human TRH receptor allosteric enhancers; AID 493076; activity change, negative = inhibition, % at 46.1 µM; shares compounds with TRHR enhancer-1; 970 tested, under 10 active; TRH receptor cell assay, enhancer confirmation qHTS;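 further: compound effect scored on response to added TRH at EC20 of 10 nM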
TRHR agonist-2 = human TRH receptor agonism confirmation; shares compounds with TRHR enhancer-1; TRHR-expressing cells, agonist activation read-out; Potency, µM (top dose mostly 46.1 µM), usual class: activators; 8% of 970 active; AID 493078; further: nearly all actives have a fitted effect of over 75% in size
Numbers stand for hits. Unless noted, the call rests on the fitted dose curve; in most records, active means well fitted curve in the direction sought with a large enough effect; inconclusive means small, poorly fitted or top-dose-only effect, or another doubt; inactive means no such curve, though single readings can be large; an effect the other way counts as inactive or inconclusive.

Screening Cc1cc(C(=O)COC(=O)c2cc(O)c3ccccc3c2O)c(C)n1CC1CCCO1 (centres undefined) returned hERG WT inh inactive, TRHR enhancer-1 47, KCNH2 3.1 inh inactive, TRHR agonist-1 inactive, TRPML1 blocker inactive, TRPML1 agonist inactive, TRHR enhancer-2 inactive and TRHR agonist-2 inactive.
For CCCC[C@@H]1CCCO[C@@](C(=O)NCCOC)(C(F)(F)F)C1 the results were TRPML1 blocker inactive and TRPML1 agonist inactive.
`O=[N+]([O-])c1ccc(Nc2nc(NCCN3CCOCC3)nc(Nc3ccc(I)cc3)n2)cc1` gave TRPML1 agonist inactive.
COc1ccnc(-n2cccc2C#N)c1C#N was read as hERG WT inh inactive, TRHR enhancer-1 inactive, KCNH2 3.1 inh inactive, TRHR agonist-1 inactive, TRPML1 blocker inactive and TRPML1 agonist inactive.
CCOC(=O)c1cc(C)sc1NC(=O)CSC1=NCCS1 was read as hERG WT inh inactive, TRHR enhancer-1 55.6, KCNH2 3.1 inh inactive, TRHR agonist-1 inactive, TRPML1 blocker inactive, TRPML1 agonist inactive, TRHR enhancer-2 inactive and TRHR agonist-2 inactive.
For Cc1cccc(Cn2cc(S(=O)(=O)c3cccc(C)c3)c(=O)c3cc(F)c(N4CCOCC4)cc32)c1 the results were TRHR enhancer-1 inactive, TRHR agonist-1 inactive, TRPML1 blocker inactive and TRPML1 agonist inactive.
Screening CCOC(=O)C1(C)CCCN(C(=O)COc2ccccc2)C1 (centres undefined) returned TRPML1 agonist inactive.
Screening CC(=O)NC(c1ccccc1)c1nc(-c2cccnc2)cs1 (centres undefined) returned TRPML1 agonist inactive.
`CCOc1ccc(-c2cc(C(=O)OC)nc3c2c(=O)n(C)c(=O)n3C)cc1` gave hERG WT inh inactive, TRHR enhancer-1 43, KCNH2 3.1 inh inactive, TRHR agonist-1 inactive, TRPML1 blocker inactive, TRPML1 agonist inactive, TRHR enhancer-2 inactive and TRHR agonist-2 inactive.
`COc1ccccc1CNC(=O)CCNS(=O)(=O)c1ccc2c(c1)CC(C)N2C(C)=O` (centres undefined) gave hERG WT inh inactive, TRHR enhancer-1 inactive, KCNH2 3.1 inh inactive, TRHR agonist-1 inactive, TRPML1 blocker inactive and TRPML1 agonist inactive.
`COc1ccc(NC(=O)N2CCCC2C(=O)Nc2ccc(C)cc2C)cc1` (centres undefined) gave hERG WT inh inactive, TRHR enhancer-1 inactive, KCNH2 3.1 inh inactive, TRHR agonist-1 inactive, TRPML1 blocker inactive and TRPML1 agonist inactive.
Cc1ccc(NC(=O)C2CCN(C(=O)[C@@H]3Cc4ccccc4CN3)CC2)cc1 was read as hERG WT inh inactive, TRHR enhancer-1 inactive, KCNH2 3.1 inh inactive, TRHR agonist-1 inactive, TRPML1 blocker inactive and TRPML1 agonist inactive.
`COc1ccc(NC(=O)CNS(=O)(=O)c2ccc(Cl)cc2)cc1` gave hERG WT inh inactive, TRHR enhancer-1 44.2, KCNH2 3.1 inh inactive, TRHR agonist-1 inactive, TRPML1 blocker inactive, TRPML1 agonist inactive, TRHR enhancer-2 inactive and TRHR agonist-2 inactive.
CN(C)c1ccc(/C=C/c2ccnc3c2ccc2ccccc23)cc1 was read as TRPML1 agonist inactive.
`CCC1(C)Cc2c(sc3c2c(=O)n(C)c2nnc(SCCc4ccccc4)n32)CO1` (centres undefined) gave hERG WT inh inactive, TRHR enhancer-1 65, KCNH2 3.1 inh inactive, TRHR agonist-1 inactive, TRPML1 blocker inactive, TRPML1 agonist inactive, TRHR enhancer-2 inactive and TRHR agonist-2 inactive.
NC(=O)c1ccc(-n2nnnc2Oc2ccccc2)cc1 was read as hERG WT inh inactive, TRHR enhancer-1 inactive, KCNH2 3.1 inh inactive, TRHR agonist-1 inactive, TRPML1 blocker inactive and TRPML1 agonist inactive.
`O=C(COC(=O)c1cnccn1)Nc1c(Cl)cc(Cl)cc1Cl` gave hERG WT inh inactive, TRHR enhancer-1 47, KCNH2 3.1 inh inactive, TRHR agonist-1 inactive, TRPML1 blocker inactive, TRPML1 agonist inactive, TRHR enhancer-2 inactive and TRHR agonist-2 inactive.
Screening COc1ccc(N=C2O/C(=C/c3sc(=S)n(CC4CCCO4)c3O)N=C2C#N)cc1 (centres undefined) returned hERG WT inh inactive, TRHR enhancer-1 43.5, KCNH2 3.1 inh inactive, TRHR agonist-1 inactive, TRPML1 blocker inactive, TRPML1 agonist inactive, TRHR enhancer-2 inactive and TRHR agonist-2 inactive.
For O=C(NNC(=O)c1n[nH]c2ccccc12)c1ccccc1 the results were hERG WT inh inactive, TRHR enhancer-1 49, KCNH2 3.1 inh inactive, TRHR agonist-1 inactive, TRPML1 blocker inactive, TRPML1 agonist inactive, TRHR enhancer-2 inconclusive and TRHR agonist-2 inactive.
`CCCN1C(=O)c2ccccc2NC1c1ccc(Cl)c(Cl)c1` (centres undefined) gave hERG WT inh inactive, TRHR enhancer-1 74.4, KCNH2 3.1 inh inactive, TRHR agonist-1 inactive, TRPML1 blocker inactive, TRPML1 agonist inactive, TRHR enhancer-2 inactive and TRHR agonist-2 inactive.
COc1cccc2c(=O)c3ccoc3n(C)c12 was read as hERG WT inh inactive, TRHR enhancer-1 42.2, KCNH2 3.1 inh inactive, TRHR agonist-1 inactive, TRHR enhancer-2 inactive and TRHR agonist-2 inactive.
CN(Cc1ccc(C(C)(C)C)cc1)C(=O)c1ccc2c(=O)n3c(nc2c1)CCC3 was read as hERG WT inh inactive, TRHR enhancer-1 inactive, KCNH2 3.1 inh inactive, TRHR agonist-1 inactive, TRPML1 blocker inactive and TRPML1 agonist inactive.
`O=C(NC(Cc1ccccc1)C(=O)O)NC12CC3CC(CC(C3)C1)C2` (centres undefined) gave hERG WT inh inactive, TRHR enhancer-1 inactive, KCNH2 3.1 inh inactive, TRHR agonist-1 inactive, TRPML1 blocker inactive and TRPML1 agonist inactive.
CCCOC(=O)CC1C(=O)NCCN1Cc1cc(OC)cc(OC)c1 (centres undefined) was read as hERG WT inh inactive, TRHR enhancer-1 inactive, KCNH2 3.1 inh inactive, TRHR agonist-1 inactive, TRPML1 blocker inactive and TRPML1 agonist inactive.
Screening Cc1cccc(N(C(=O)c2snc(C(N)=O)c2N)C(C(=O)NC2CCCC2)c2ccncc2)c1 (centres undefined) returned hERG WT inh inactive, TRHR enhancer-1 42.4, KCNH2 3.1 inh inactive, TRHR agonist-1 inactive, TRPML1 blocker inactive, TRPML1 agonist inactive, TRHR enhancer-2 inactive and TRHR agonist-2 inactive.

Assay outcomes: PubChem BioAssay, National Center for Advancing Translational Sciences (NCATS)
